Most compounds without a hit are left out; they make up all but 3.2% or so of the library.
Ecoli rRNA inh: reduced GFP signal of wild-type E. coli, primary screen, bacterial rRNA inhibitor project, GFP/RFP fluorescence, OD600, single point; E. coli WT GFP vs humanized-ribosome RFP mutants, 24 h; active compounds read low; DMSO median 0, no signal -100; GFP signal change (wild-type ribosome), % (concentration not given with the values); 1.6% of 350,000 active; AID 720706, 2013;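 active = significant combined selectivity score with lowered wild-type GFP, culture density cut under 30%, mutant RFP and density less affected; inactive = any of these conditions unmet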
ERAP1 HTS inh: human ERAP1 aminopeptidase inhibitors, primary screen, biochemical, single point, plate reader | Endoplasmic reticulum aminopeptidase 1 (Homo sapiens), Q9NZ08 | recombinant ERAP1, Leu-AMC fluorescence, 60 min | inhibition, % at 10.7 µM | 0.15% of 340,000 active | AID 652197, 2013;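 active = mean replicate inhibition of at least 30%, or all replicates individually reaching that 30% level; inactive = mean below 30% and not every replicate reaching it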
Target sequence (Q9NZ08 whole entry, looked up): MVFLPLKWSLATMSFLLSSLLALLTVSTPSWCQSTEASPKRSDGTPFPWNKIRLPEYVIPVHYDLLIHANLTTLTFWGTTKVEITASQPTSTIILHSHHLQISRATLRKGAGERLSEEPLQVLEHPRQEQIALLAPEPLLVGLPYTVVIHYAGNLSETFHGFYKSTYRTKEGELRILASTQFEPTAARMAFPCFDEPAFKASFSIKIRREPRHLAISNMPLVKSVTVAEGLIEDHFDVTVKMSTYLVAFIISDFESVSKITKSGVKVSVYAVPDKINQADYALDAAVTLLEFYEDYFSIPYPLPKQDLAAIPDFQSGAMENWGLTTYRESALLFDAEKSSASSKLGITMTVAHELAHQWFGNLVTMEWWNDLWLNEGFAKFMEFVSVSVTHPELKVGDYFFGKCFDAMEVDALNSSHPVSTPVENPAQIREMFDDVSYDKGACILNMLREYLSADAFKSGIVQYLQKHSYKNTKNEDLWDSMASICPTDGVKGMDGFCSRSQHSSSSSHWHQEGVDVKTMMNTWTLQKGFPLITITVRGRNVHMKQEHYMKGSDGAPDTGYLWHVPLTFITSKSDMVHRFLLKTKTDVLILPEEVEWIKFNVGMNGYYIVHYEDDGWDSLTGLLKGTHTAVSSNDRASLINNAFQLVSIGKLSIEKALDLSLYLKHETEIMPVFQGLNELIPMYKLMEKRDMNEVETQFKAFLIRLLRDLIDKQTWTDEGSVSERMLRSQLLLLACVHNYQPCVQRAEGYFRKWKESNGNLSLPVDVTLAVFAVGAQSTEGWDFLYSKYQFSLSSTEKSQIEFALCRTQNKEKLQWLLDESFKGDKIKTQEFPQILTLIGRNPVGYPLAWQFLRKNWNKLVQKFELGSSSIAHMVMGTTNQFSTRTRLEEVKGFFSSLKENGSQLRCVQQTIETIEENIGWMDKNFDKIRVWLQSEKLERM
CaV13 ICDI inh: Disruptors of the CACNA1D IQ motif to Ca2+-dependent inactivation inhibitor domain association, primary screening, Förster resonance energy transfer in intact living …; HEK cells, CFP/YFP FRET ICDI-IQ, plate reader, 10 min; percent FRET-ratio fall versus neutral wells; inhibition, % at 12.3 µM; 0.098% of 340,000 active; AID 743397;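 active = mean replicate inhibition of at least 30% and at least 1% of replicates passing that level; inconclusive = only one of the two criteria is met; inactive = neither criterion is met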
DENV2 CPE rescue: inhibitors of DENV2 cytopathic effect, primary screen, cell-based, plate reader, single concentration; CPE inhibition, % at 9.99 µM; DENV2-infected cells, cytopathic effect rescue; 1.7% of 350,000 active; in the data active = CPE inhibition above about 20%, passing the limit was not always enough; inconclusive = no clear call, values can overlap the other calls; tested in BHK-21 cells
GSIS activator: GLuc luminescence reporter in INS-1E cells, primary screen for activators of glucose-dependent secretion of insulin | AID 743287, 2014 | INS-1E GLuc reporter insulin secretion, 2-3 h | activation, % at 16.6 µM | 0.61% of 370,000 active;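 active = lowest replicate activation of at least 40%, so every replicate reaches that level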
PGC1a acetyl inh: inhibitors of PGC1a acetylation signal, primary screen, cell-based, U2OS, AlphaScreen, inhibitor mode | AlphaScreen anti-acetyl-lysine; with virally co-expressed GCN5 acetyltransferase | AID 651687, 2012 | inhibition, % at 15.6 µM | 0.17% of 350,000 active;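 active = every replicate shows inhibition of at least 40%; inconclusive = mean inhibition at least 40% but some replicate below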
Large screens that a line does not name were inactive; ! = a repeat was not active.

C[C@H](CO)N1C[C@H](C)[C@H](CN(C)C(=O)NC2CCCCC2)Oc2ccc(NS(=O)(=O)c3ccccc3)cc2C1=O	none (no result: CaV13 ICDI inh)
C(=N\Nc1nc2ccccc2[nH]1)/c1c[nH]c2ccccc12	none (no result: Ecoli rRNA inh, ERAP1 HTS inh, DENV2 CPE rescue, PGC1a acetyl inh)
CC(NC(=O)CN1CCN(c2cccc(Cl)c2)CC1)c1ccccc1 (stereo not drawn)	Ecoli rRNA inh -28.1, DENV2 CPE rescue 44.2
Cc1cc(C)nc(N/N=C/c2ccccc2OCc2ccccc2)n1	DENV2 CPE rescue 78.5
Cc1ccc(NC(=O)Nc2ccnc(-c3cccnc3)n2)cc1	CaV13 ICDI inh 42.8
O=c1ccc(-c2ccc(S(=O)(=O)Nc3cccc([N+](=O)[O-])c3)s2)n[nH]1	DENV2 CPE rescue inconclusive, GSIS activator 77.4
C[C@@H]1CCCCO[C@H](CN(C)S(=O)(=O)c2cn(C)cn2)[C@H](C)CN([C@@H](C)CO)C(=O)c2cc(NC(=O)NC3CCCCC3)ccc2O1	none (no result: CaV13 ICDI inh)
O=C(/C=C/c1ccc(S(=O)(=O)NCc2ccco2)cc1)NCc1ccccc1Cl	Ecoli rRNA inh -27 (no result: PGC1a acetyl inh)
O=C(C[C@@H]1CC[C@@H]2[C@H](COC[C@H](O)CN2C(=O)c2ccccc2)O1)Nc1ccccc1	none (no result: ERAP1 HTS inh, CaV13 ICDI inh)
N=c1c(C(=O)NCCc2ccccc2)cc2c(=O)n3ccccc3nc2n1CCCN1CCOCC1	none
CC(=O)N(C)C[C@H]1Oc2ncc(C#Cc3ccccc3)cc2C(=O)N([C@H](C)CO)C[C@H]1C	DENV2 CPE rescue 48 (no result: CaV13 ICDI inh)
O=C(C[C@@H]1C=C[C@H](NC(=O)CC2CC2)[C@@H](CO)O1)NCc1ccc(Cl)cc1	none (no result: CaV13 ICDI inh)
C=CCN1C(=O)[C@@]2(O[C@@H](CCn3cc([C@H](O)c4ccccc4)nn3)[C@H]([Si](C)(C)c3ccc(OC)cc3)[C@H]2C)c2cc(N3CCOC3=O)ccc21	DENV2 CPE rescue 42 (no result: Ecoli rRNA inh, CaV13 ICDI inh, GSIS activator, PGC1a acetyl inh)
COc1ccc(S(=O)(=O)N2CCCCN3[C@H](CO)[C@H](c4ccc(C5=CCCC5)cc4)[C@@H]3C2)cc1	DENV2 CPE rescue 141 (no result: ERAP1 HTS inh, CaV13 ICDI inh)
O=C(O)COc1ccc(/C=N/n2c(COc3ccccc3)nc3ccccc3c2=O)cc1	none (no result: PGC1a acetyl inh)
CCS(=O)(=O)Nc1ccc2c(c1)C(=O)N(C)[C@@H]1CC[C@@H](CC(=O)N3CCOCC3)O[C@@H]1CO2	none (no result: CaV13 ICDI inh)
O=C(NC1CCCC1)N1CC2(C1)[C@@H](c1ccccc1)[C@@H](CO)N2CC1CCOCC1	none (no result: CaV13 ICDI inh)
C=CC[C@@]1(C(=O)NCC(O)CO)N=C(c2ccc(OCCCO)cc2)O[C@@H]1c1ccccc1 (stereo partly drawn)	none (no result: Ecoli rRNA inh, CaV13 ICDI inh, GSIS activator)
Cc1ccc2oc(-c3ccc(NC(=O)c4ccc5c(c4)OCO5)cc3)nc2c1	GSIS activator 246 (no result: Ecoli rRNA inh, ERAP1 HTS inh, DENV2 CPE rescue)
Cc1ccccc1-c1ccc(C2[C@@H]3CN(S(=O)(=O)c4ccccc4C)C[C@H]2N3)cc1 (stereo partly drawn)	GSIS activator 179! (no result: CaV13 ICDI inh)
O=C(c1ccncc1)N1CC(=O)N2[C@H](CO)[C@H](c3ccc(-c4ccccc4F)cc3)[C@H]2C1	none (no result: CaV13 ICDI inh)
CC(=O)N1[C@H](CO)[C@H](c2ccccc2)[C@H]1CNC(=O)c1ccncc1	DENV2 CPE rescue 20.5 (no result: CaV13 ICDI inh)
O=S(=O)(c1ccc(NCCOCCO)nc1)N1CCCCC1	none (no result: PGC1a acetyl inh)
CNC[C@@H]1Oc2c(NS(=O)(=O)c3ccc(OC)cc3)cccc2C(=O)N([C@@H](C)CO)C[C@H]1C	none (no result: ERAP1 HTS inh, CaV13 ICDI inh, DENV2 CPE rescue, PGC1a acetyl inh)
O=C(Nc1ccc(NC(=O)c2cccs2)cc1)c1ccc2c(c1)OCCO2	none (no result: ERAP1 HTS inh)
COC(=O)Cn1cc(C#N)c2ccccc21	GSIS activator 69.7 (no result: Ecoli rRNA inh, ERAP1 HTS inh, DENV2 CPE rescue)
CC(C)c1ccc(NC(=O)C2=CC=CN3CCS(=O)(=O)N=C23)cc1	GSIS activator 50 (no result: CaV13 ICDI inh, PGC1a acetyl inh)
C/C(=N\NC(=O)CO/N=C(\C)c1cccs1)c1ccc(N)cc1	GSIS activator 45.8 (no result: ERAP1 HTS inh)
COC(=O)c1c(C)nc(C)c(C(=O)OC)c1-c1ccc(OC)cc1	none (no result: ERAP1 HTS inh, PGC1a acetyl inh)
CC(C)NC(=O)N1CC[C@@H]2[C@H]1c1cc(Br)ccc1N(C)[C@@H]2CO	DENV2 CPE rescue 108.4 (no result: CaV13 ICDI inh)
C[C@H](CO)N1C[C@H](C)[C@H](CN(C)C(=O)Cc2ccccc2)OCCCC[C@H](C)Oc2ccc(NS(=O)(=O)c3ccc(F)cc3)cc2C1=O	none (no result: ERAP1 HTS inh, CaV13 ICDI inh)
CN1c2ccc(-c3cccc(F)c3)cc2[C@H]2[C@H](CCN2C(=O)Cc2cccnc2)[C@H]1CO	DENV2 CPE rescue 113.3 (no result: ERAP1 HTS inh, CaV13 ICDI inh)
O=C(CN1CCN(Cc2ccccc2)CC1)NNC(=O)c1ccccc1	DENV2 CPE rescue 26
CC1CCCC(NC(=O)COC(=O)Cc2ccc(Cl)cc2)C1C (stereo not drawn)	none
C[C@H](CO)N1C[C@H](C)[C@H](CN(C)Cc2ccccc2)OCCCC[C@H](C)Oc2ccc(NC(=O)CCCN(C)C)cc2C1=O	none (no result: CaV13 ICDI inh)

High-throughput results as filed in PubChem BioAssay.
